Experimental findings from PubChem BioAssay (NCI) are described below.

Molecules are shown by their SMILES. About 79,000 compounds went through this panel and 15% of them were active in at least one assay; those are over-represented in the sample as a whole. A number with no mark means an inactive call. Calls of active or inactive are those of the source. Cut-off read from the data, not from the text of the source: active = growth inhibition above about 70%; inactive = the rest.

A short description of test [1]: NCI Yeast Anticancer Drug Screen. Data for the rad50 strain (AID 155).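 Note: 0% = growth of vehicle-only cultures of the same strain.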 The note with it: S. cerevisiae rad50 strain growth inhibition, hits give high values. In outline:
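Yeast carrying a defined DNA repair defect were exposed to test compounds, and growth was compared with vehicle-treated controls to give percent inhibition.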

Test [2] can be described thus: NCI Yeast Anticancer Drug Screen. Data for the mec2-1 strain (AID 157). To be noted: S. cerevisiae mec2-1 strain, hits give high values. The gist of the method:
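Cells of the genetically defined mec2-1 yeast strain are incubated with test compound. Inhibition of growth is calculated against vehicle-treated controls.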

Test [3] can be described thus: NCI Yeast Anticancer Drug Screen. Data for the sgs1 mgt1 strain (AID 161).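 Note: 0% = growth of cultures given vehicle only.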 The note with it: S. cerevisiae sgs1 mgt1 strain, hits give high values. In outline:
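Test agents were incubated with a DNA-repair-mutant yeast strain. Growth was then read and compared against vehicle-treated controls.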

Test [4] can be described thus: NCI Yeast Anticancer Drug Screen. Data for the cln2 rad14 strain (AID 165).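 Note: 0% = growth equal to vehicle treated cultures.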 To be noted: S. cerevisiae cln2 rad14 strain, hits give high values. In outline: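 The screen exposed genetically defined yeast (cln2 rad14) to test compounds and scored growth inhibition relative to vehicle-treated controls.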
The nature of test [5]: NCI Yeast Anticancer Drug Screen. Data for the bub3 strain (AID 167). The note with it: S. cerevisiae bub3 mutant strain, hits give high values. In outline:
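Compounds were applied to a genetically altered yeast strain carrying a cell-cycle control defect. Growth inhibition was scored against vehicle-treated controls.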

Test [6] in a line: NCI Yeast Anticancer Drug Screen. Data for the mlh1 rad18 strain (AID 175). The note with it: S. cerevisiae mlh1 rad18 strain growth inhibition, hits give high values. In outline: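 Compound-treated yeast growth, normalised to vehicle controls. Strain bears defined DNA repair mutations.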
Where [7] appears, read: at 5.0 µM (retest, dose inferred, filed as 0.5).
The mark [8] stands for this setting: at 50.0 µM (retest, dose inferred, filed as 5.0).

For the molecule `O=C1OC(C2OC(=O)C(=O)C2C(=O)c2ccc(Cl)cc2)C(C(=O)c2ccc(Cl)cc2)C1=O` (configuration not stated), the growth inhibition in test [1] (setting [7]) was -3%; in test [1] (setting [8]), 63%; in test [1] (at 50.0 µM) it was 82.9% (active); in test [2] (setting [7]), -3%; in test [2] (setting [8]) it was 37%; in test [2] (at 50.0 µM), 11.8%. Further, the growth inhibition in test [3] (setting [7]) is 1%; in test [3] (setting [8]), 64%; in test [3] (at 50.0 µM), 30.5%; in test [4] (setting [7]), -4%; in test [4] (setting [8]), 31%; in test [4] (at 50.0 µM), 29.6%. For the same molecule, the growth inhibition in test [5] (setting [7]) was 9%; in test [5] (setting [8]), 43%; in test [5] (at 50.0 µM) it was 43%; in test [6] (setting [7]) it was -5%; in test [6] (setting [8]), 85% (active); in test [6] (at 50.0 µM) it was 76.7% (active).

Turning to `Cc1cc(C)nc(/C=C/c2ccccc2)c1`, the growth inhibition in test [1] (setting [7]) was -1%; in test [1] (setting [8]), -10%; in test [1] (at 50.0 µM), 98.5% (active); in test [2] (setting [7]), 1%; in test [2] (setting [8]) it was 7%; in test [2] (at 50.0 µM), 96.6% (active). Further, the growth inhibition in test [3] (setting [7]) is -9%; in test [3] (setting [8]), 22%; in test [3] (at 50.0 µM), 98.6% (active); in test [4] (setting [7]), -1%; in test [4] (setting [8]) it was 16%; in test [4] (at 50.0 µM), 94.1% (active). Further, the growth inhibition in test [5] (setting [7]) is 18%; in test [5] (setting [8]), 29%; in test [5] (at 50.0 µM), 97.1% (active); in test [6] (setting [7]), 10%; in test [6] (setting [8]), 18%; in test [6] (at 50.0 µM), 97.8% (active).

For `CCOc1ccc2c(c1)n([O-])c1cc(Br)ccc1[n+]2=O`, the growth inhibition in test [1] (setting [7]) was 95% (active); in test [1] (setting [8]), 93% (active); in test [1] (at 50.0 µM) it was 22.4%; in test [2] (setting [7]), 49%; in test [2] (setting [8]), 85% (active); in test [2] (at 50.0 µM), 86.3% (active). Further, the growth inhibition was 72% (active) in test [3] (setting [7]); 95% (active) in test [3] (setting [8]); 88.2% (active) in test [3] (at 50.0 µM); 35% in test [4] (setting [7]); 90% (active) in test [4] (setting [8]); 49% in test [4] (at 50.0 µM). Further, the growth inhibition in test [5] (setting [7]) was 33%; in test [5] (setting [8]) it was 92% (active); in test [5] (at 50.0 µM), 78.6% (active); in test [6] (setting [7]), 91% (active); in test [6] (setting [8]), 93% (active); in test [6] (at 50.0 µM) it was 85.8% (active).

Turning to `O=Cc1ccc2c(c1)CC1(C2)Cc2ccc3c(c2C1)CCC3` (configuration not stated), the growth inhibition is -1% in test [1] (setting [7]); 68% in test [1] (setting [8]); 92.9% (active) in test [1] (at 50.0 µM); 0% in test [2] (setting [7]); 78% (active) in test [2] (setting [8]); 89.3% (active) in test [2] (at 50.0 µM). Besides, the growth inhibition in test [3] (setting [7]) is 14%; in test [3] (setting [8]) it was 81% (active); in test [3] (at 50.0 µM) it was 87.6% (active); in test [4] (setting [7]), -2%; in test [4] (setting [8]), 41%; in test [4] (at 50.0 µM), 73% (active). Further, the growth inhibition was -1% in test [5] (setting [7]); 74% (active) in test [5] (setting [8]); 91.5% (active) in test [5] (at 50.0 µM); 1% in test [6] (setting [7]); 74% (active) in test [6] (setting [8]); 84.8% (active) in test [6] (at 50.0 µM).

In the case of `Cn1cnc([N+](=O)[O-])c1Sc1nc2ccccc2s1`, the growth inhibition in test [1] (setting [7]) was 57%; in test [1] (setting [8]) it was 96% (active); in test [1] (at 50.0 µM), 91.3% (active); in test [2] (setting [7]), 38%; in test [2] (setting [8]), 98% (active); in test [2] (at 50.0 µM), 92.3% (active). For the same molecule, the growth inhibition in test [3] (setting [7]) was 51%; in test [3] (setting [8]), 97% (active); in test [3] (at 50.0 µM) it was 92.1% (active); in test [4] (setting [7]), 35%; in test [4] (setting [8]) it was 74% (active); in test [4] (at 50.0 µM), 90.7% (active). The growth inhibition in test [5] (setting [7]) was 45%; in test [5] (setting [8]), 97% (active); in test [5] (at 50.0 µM) it was 91.4% (active); in test [6] (setting [7]) it was 64%; in test [6] (setting [8]), 98% (active); in test [6] (at 50.0 µM), 90% (active).

For `CCn1c2ccc(N)cc2c2c(N)c(-n3cccc3)ccc21`, the growth inhibition in test [1] (setting [7]) is 1%; in test [1] (setting [8]) it was 61%; in test [1] (at 50.0 µM), 94.5% (active); in test [2] (setting [7]), 3%; in test [2] (setting [8]), 54%; in test [2] (at 50.0 µM), 64.2%. In addition, the growth inhibition is -7% in test [3] (setting [7]); 71% (active) in test [3] (setting [8]); 97.5% (active) in test [3] (at 50.0 µM); -6% in test [4] (setting [7]); 50% in test [4] (setting [8]); 61.9% in test [4] (at 50.0 µM). The growth inhibition is -2% in test [5] (setting [7]); 86% (active) in test [5] (setting [8]); 87.5% (active) in test [5] (at 50.0 µM); 4% in test [6] (setting [7]); 57% in test [6] (setting [8]); 91.5% (active) in test [6] (at 50.0 µM).

As for `CCCOC1(C)CC(c2cc(OC)c(OC)c(OC)c2)c2cc3c(cc2O1)OCO3` (configuration not stated), the growth inhibition in test [1] (setting [7]) was 5%; in test [1] (setting [8]), 96% (active); in test [1] (at 50.0 µM) it was 5.1%; in test [2] (setting [7]) it was 5%; in test [2] (setting [8]), 100% (active); in test [2] (at 50.0 µM), 7.75%. In addition, the growth inhibition in test [3] (setting [7]) was 5%; in test [3] (setting [8]), 99% (active); in test [3] (at 50.0 µM) it was -2.6%; in test [4] (setting [7]), 4%; in test [4] (setting [8]), 99% (active); in test [4] (at 50.0 µM), 34.7%. In addition, the growth inhibition was 5% in test [5] (setting [7]); 99% (active) in test [5] (setting [8]); 3.15% in test [5] (at 50.0 µM); 2% in test [6] (setting [7]); 99% (active) in test [6] (setting [8]); 18.9% in test [6] (at 50.0 µM).

With `COc1ccc(OC2OC(COC(c3ccccc3)(c3ccc(OC)cc3)c3ccc(OC)cc3)C(O)C(O)C2O)cc1` (configuration not stated), the growth inhibition was 4% in test [1] (setting [7]); 98% (active) in test [1] (setting [8]); 97.5% (active) in test [1] (at 50.0 µM); -10% in test [2] (setting [7]); 98% (active) in test [2] (setting [8]); 97% (active) in test [2] (at 50.0 µM). Further, the growth inhibition in test [3] (setting [7]) is 9%; in test [3] (setting [8]), 69%; in test [3] (at 50.0 µM), 98.1% (active); in test [4] (setting [7]), 11%; in test [4] (setting [8]), 98% (active); in test [4] (at 50.0 µM), 97.6% (active). The growth inhibition was 4% in test [5] (setting [7]); 99% (active) in test [5] (setting [8]); 95.5% (active) in test [5] (at 50.0 µM); -11% in test [6] (setting [7]); 98% (active) in test [6] (setting [8]); 96.7% (active) in test [6] (at 50.0 µM).

On to `Cc1c(C)c(C[P+](CCP(c2ccccc2)c2ccccc2)(c2ccccc2)c2ccccc2)c(C)c(C)c1C[P+](CCP(c1ccccc1)c1ccccc1)(c1ccccc1)c1ccccc1`, for which the growth inhibition in test [1] (setting [7]) was 18%; in test [1] (setting [8]), 36%; in test [1] (at 50.0 µM) it was 29.8%; in test [2] (setting [7]) it was 11%; in test [2] (setting [8]) it was 13%; in test [2] (at 50.0 µM), 16.5%. Moreover, the growth inhibition in test [3] (setting [7]) was 7%; in test [3] (setting [8]), 41%; in test [3] (at 50.0 µM), 59.5%; in test [4] (setting [7]), -14%; in test [4] (setting [8]) it was 2%; in test [4] (at 50.0 µM) it was -1.3%. For the same molecule, the growth inhibition in test [5] (setting [7]) is 14%; in test [5] (setting [8]), 21%; in test [5] (at 50.0 µM) it was -5.8%; in test [6] (setting [7]) it was 13%; in test [6] (setting [8]), 33%; in test [6] (at 50.0 µM) it was 35.2%.
